Assay results as given in publication PMC13494018.

B1: design_613_5efed0bc-64ba-423b-b3f9-a246574e49bb_1763_dldesign_0_cycle1_af2pred (protein)
chain: LQELIENGETLEALGKSAAAAGFNATAKRLYQDAAEQYKKAAEKAKELGDEELAKEYEAKAKEAEAKAKEY
B2: design_613_5efed0bc-64ba-423b-b3f9-a246574e49bb_1690_dldesign_0_cycle1_af2pred (protein)
chain: AAALEVGRRTLAALERTAEAAIAAARATTPEEAAREMGRARAAAEQARLIGEGVPELAPRAEALAERVAAAAAALEAA
B3: design_613_5efed0bc-64ba-423b-b3f9-a246574e49bb_1256_dldesign_0_cycle1_af2pred (protein)
chain: DKAVTSAILRKSLAHARRQLAAATTAEEAEAVAQTAQVLADAAKAAGDAATAAEAAALAAEARAKAAALRAAEEAAA
B4: design_613_5efed0bc-64ba-423b-b3f9-a246574e49bb_1354_dldesign_0_cycle1_af2pred (protein)
chain: GEALKEALRQKALEAANKALALTSQLWTKDPARAQPAIALIIQGLETGDPKYFFEAAEKVAADPEAAGAAKAAGEYMEKANKL
B5: design_613_5efed0bc-64ba-423b-b3f9-a246574e49bb_2281_dldesign_0_cycle1_af2pred (protein)
chain: AAAELIAKAKEYQAKALEYVKLAKEAEAAAKAATPEEGAKLNAKADFFNAMALVYAQRAAALLAQVDPALAKAALEKVQKAIA
B6: design_613_5efed0bc-64ba-423b-b3f9-a246574e49bb_2054_dldesign_0_cycle1_af2pred (protein)
chain: FERAARAVEAVIELLRLLAEGNPATAAELRARAEELEAELAKARELAEKEGPEAGKARAEAIAAEGRRLLAEASRTAV
B7: design_613_5efed0bc-64ba-423b-b3f9-a246574e49bb_2419_dldesign_0_cycle1_af2pred (protein)
chain: ALGQQLVQQAKEKGKELLEIAKKGTAADAGEAAVELARFTSETARQLEQAGLPAAAQQVLAIGQKTLKEISAIGIAKITA
B8: design_613_5efed0bc-64ba-423b-b3f9-a246574e49bb_1343_dldesign_0_cycle1_af2pred (protein)
chain: LAEAAERTARAIERNALEAIKTLSPEEAKRAAELAVTMLEGLAIAAPEAAPVARGLAERVRAAEREYTSKKLAE
B9: design_613_5efed0bc-64ba-423b-b3f9-a246574e49bb_1441_dldesign_0_cycle1_af2pred (protein)
chain: SEAERLAEEARRVILSGTAEEGAAAAVAAARKALEAGNLEGANLVLYESALAFGEAQRRGTPEDRAILNRGLAEVSRITLELARAA
B10: design_614_ef6b398b-10cb-4a07-8087-96dafb4f9c83_741_dldesign_0_cycle1_af2pred (protein)
chain: SELIERAKNLLEAAKVFLTAAQSALAAGQKATAATLAQQAIKYATEAAKLAKEAGDEKLAEEAKKVKEQAEKVLKQAQ
B11: design_613_5efed0bc-64ba-423b-b3f9-a246574e49bb_1285_dldesign_0_cycle1_af2pred (protein)
chain: GLKEELLKEVRKVKKEAEKNAKDLEKLNEYLAKALDIAKKAQEAGDKETIAEATKVANLAAKLALEVAKA
B12: design_613_5efed0bc-64ba-423b-b3f9-a246574e49bb_2086_dldesign_0_cycle1_af2pred (protein)
chain: AEDERRVASMRELAAQLVAIAEANAANPAALAIVRASALAAGRSFAAAASPEAAAEILAIAAATAARIAAIAAAAAAAA
B13: design_613_5efed0bc-64ba-423b-b3f9-a246574e49bb_1210_dldesign_0_cycle1_af2pred (protein)
chain: AEKIEKLTKALELLLEALKHKDDIELARELAKKAAELLKEAGAEEAAKYAEAAAKATDKEEMTELLNKAAGKAAKAIIDAQKAAA
B14: design_614_ef6b398b-10cb-4a07-8087-96dafb4f9c83_520_dldesign_0_cycle1_af2pred (protein)
chain: AEGKALFEATKKEMEELREKGKAGTPELAKEQAAKILSLGLRTQGVLQTLGHTAEGDAALEYAKEVAEKAREWAKK
B15: design_614_ef6b398b-10cb-4a07-8087-96dafb4f9c83_4_dldesign_0_cycle1_af2pred (protein)
chain: AAGDEAANAAIALGQVLGPEVAEETTKAVEYMKSGSEKEKAKEYAEKAVELAEKVGPNSAASLKAILEKAEKLFS
B16: design_613_5efed0bc-64ba-423b-b3f9-a246574e49bb_2155_dldesign_0_cycle1_af2pred (protein)
chain: AAAQAAAVATAAGQALLKQGKKLFEEGKKSGDKKLLEEAAKNFELAATMYAQASAAAGGAADANKKEAEAKLEEAKAAI
B17: design_614_ef6b398b-10cb-4a07-8087-96dafb4f9c83_652_dldesign_0_cycle1_af2pred (protein)
chain: GAAEEAKKWAKKAEEALKAAQKAADAAGKTPTLQQYVDNAKRAAEKAKETSKDPSKVEQTKGWAKMAELWAQAAKQQAAAVAAA
B18: design_613_5efed0bc-64ba-423b-b3f9-a246574e49bb_1212_dldesign_0_cycle1_af2pred (protein)
chain: SPVEVALAAAKATVKSAEKANVESAEKLAEVAKDLAEYAAKLGGEEAKKEAEKIKKEAEEAVKKQKERAAAA
B19: design_614_ef6b398b-10cb-4a07-8087-96dafb4f9c83_806_dldesign_0_cycle1_af2pred (protein)
chain: AAAQLAAENIALAKAIFEEVRKEALKAIEALKKAKEAASDPELAAKYLEKAKEALKKAEELAAKGSEGIALLARNYVRSLLASTA
B20: design_613_5efed0bc-64ba-423b-b3f9-a246574e49bb_1796_dldesign_0_cycle1_af2pred (protein)
chain: SAANIAAAKAYANMAATLAKQAGNEEAAKKAKEAAKVAADKEKATKLLKEAEELLKKEPAEKAPYTNKALEFIKLAKEALSKL
B21: design_613_5efed0bc-64ba-423b-b3f9-a246574e49bb_992_dldesign_0_cycle1_af2pred (protein)
chain: GERVEELRALVEEAARVSPELAALAQEALRLYLRGLALSANPATAARGEAAFAESERLAAEARARLAERLAAAAA
B22: design_613_5efed0bc-64ba-423b-b3f9-a246574e49bb_2052_dldesign_0_cycle1_af2pred (protein)
chain: GGAAAIALAEAVARQAERQAEEAIAIAPERAPEIEELLERARELAKQAVALAKAGDLGAATEHVVKALELVGEIGRIAREAAAA
B23: design_614_ef6b398b-10cb-4a07-8087-96dafb4f9c83_13_dldesign_0_cycle1_af2pred (protein)
chain: SEAEKQAIEIAIAAVLKAGELAGVPEEAKKVAEKIKKSNAGAALAIASAFLNRAAAAAEAAGDAATAAAIRALRTATTAKILALLRG
B24: design_613_5efed0bc-64ba-423b-b3f9-a246574e49bb_1183_dldesign_0_cycle1_af2pred (protein)
chain: AEAQKLLEEARKLKEKAFALSPLQVGESLRYASELRKLAEKAAEADPSLAPEAKALAEETSAHVAAKARAGIAAQAA
B25: design_613_5efed0bc-64ba-423b-b3f9-a246574e49bb_1308_dldesign_0_cycle1_af2pred (protein)
chain: AAAEKAKEAAKKAEELAKYAEEHKEELTPEELRKIGYELVKQGNTLLQAGGAAQAAAQKAFGYAAEVAELIRE
B26: design_613_5efed0bc-64ba-423b-b3f9-a246574e49bb_1611_dldesign_0_cycle1_af2pred (protein)
chain: DAAAKAKAKEAEAKGKELIAKAKAAAEAGDYDAANAYLQQAIKLGMEMASSGASQAEVDVGAKIVSAVVEAMEYMSAQRRARR
B27: design_613_5efed0bc-64ba-423b-b3f9-a246574e49bb_1180_dldesign_0_cycle1_af2pred (protein)
chain: AEAEEKKRRAEAHVQAAEVYITAARSAMEAGLTDAALAHAKRAIEHAQKAIELGEPRGKELLAEAEAVLKEVKA
B28: design_613_5efed0bc-64ba-423b-b3f9-a246574e49bb_1387_dldesign_0_cycle1_af2pred (protein)
chain: AAAAAQAGQLAVQAAQGMIKKAKEILKRMPEVDPEKALASAKGVTDVAQALADQAIASPATAAQGKALKAEAKAVLAEAEKAAA
B29: design_613_5efed0bc-64ba-423b-b3f9-a246574e49bb_1341_dldesign_0_cycle1_af2pred (protein)
chain: AVAAAGAKGLAAAAKSVAEATIRLAEQVAKEDPSKAEQAKAIAEQAKAAAAAAAKAAEAGDTAAAQAQFQKLVALYQQVLDLAK
B30: design_613_5efed0bc-64ba-423b-b3f9-a246574e49bb_1398_dldesign_0_cycle1_af2pred (protein)
chain: MEEVKEEMEKLLEKVKKAVAEDVGKGGEVLVEFVKKGAELAANSTPEAAAYARKKMKEAINIVLEATLAA
B31: design_613_5efed0bc-64ba-423b-b3f9-a246574e49bb_898_dldesign_0_cycle1_af2pred (protein)
chain: GEEEERLRREGERIVEEARRLAEEAVAAIKAAAPDVAKATAILIDYLKRIDELVKRAAPYPEAAAEVAELGNRASAQGIRYIMAAA
B32: design_614_ef6b398b-10cb-4a07-8087-96dafb4f9c83_822_dldesign_0_cycle1_af2pred (protein)
chain: AEEEKRRAIAEAAMRQFKEIAEGAAATALANPAIADGALASVKALGKNLVEGAKAQSPELGKKAAEVAKEAIEKVEKAAKEAKAA
B33: design_613_5efed0bc-64ba-423b-b3f9-a246574e49bb_1032_dldesign_0_cycle1_af2pred (protein)
chain: AQAKADELEALGKEAEKKAKEAKNPEAAALYKGAAELMNAMAEAARQTPEFADQLYRMGKASYEALKTEAEKKEAAYKEKE
B34: design_614_ef6b398b-10cb-4a07-8087-96dafb4f9c83_88_dldesign_0_cycle1_af2pred (protein)
chain: GAALEEALRARAEAARRAMVAVSQAYQLDPALGNEYLARLSEAIAAAEKVLAEGKAKTPEAAAKAVKAAAEEIAALAEEIAAAVEALK
B35: design_614_ef6b398b-10cb-4a07-8087-96dafb4f9c83_786_dldesign_0_cycle1_af2pred (protein)
chain: STEQAAQIALNTAKANYKAAKAAAAAGDLAQAEANVKNLKLLTEAAKYYDPEAGKEVEKYYKEAKEAVEKAKAA
B36: design_614_ef6b398b-10cb-4a07-8087-96dafb4f9c83_149_dldesign_0_cycle1_af2pred (protein)
chain: MEEAEKYLKKAEEIVEKAKEEALKYAKEGDIGAAVETLAKALKEARKLYEKAGKAGDPEEAEKKAKEAEERINQAMAEAARTALEVAN
B37: design_613_5efed0bc-64ba-423b-b3f9-a246574e49bb_1837_dldesign_0_cycle1_af2pred (protein)
chain: MTPREKAIAAINAATALAAAAVPAYADTFADLAGIVLTALEAGTGPTAVRVVGQAVVNVLRGAGATAAADAVAALYDEALEAAKAAA
B38: design_614_ef6b398b-10cb-4a07-8087-96dafb4f9c83_591_dldesign_0_cycle1_af2pred (protein)
chain: MTPEEAARAALRSARAALESLKLAVEQGGTLEDVLALGAVAKQSAQAAVELGKQAPEIYEEVKKEAEKIKKEVEKAVAKAKA

target: CD276, Q5ZPR3
Sequence (Q5ZPR3 whole entry): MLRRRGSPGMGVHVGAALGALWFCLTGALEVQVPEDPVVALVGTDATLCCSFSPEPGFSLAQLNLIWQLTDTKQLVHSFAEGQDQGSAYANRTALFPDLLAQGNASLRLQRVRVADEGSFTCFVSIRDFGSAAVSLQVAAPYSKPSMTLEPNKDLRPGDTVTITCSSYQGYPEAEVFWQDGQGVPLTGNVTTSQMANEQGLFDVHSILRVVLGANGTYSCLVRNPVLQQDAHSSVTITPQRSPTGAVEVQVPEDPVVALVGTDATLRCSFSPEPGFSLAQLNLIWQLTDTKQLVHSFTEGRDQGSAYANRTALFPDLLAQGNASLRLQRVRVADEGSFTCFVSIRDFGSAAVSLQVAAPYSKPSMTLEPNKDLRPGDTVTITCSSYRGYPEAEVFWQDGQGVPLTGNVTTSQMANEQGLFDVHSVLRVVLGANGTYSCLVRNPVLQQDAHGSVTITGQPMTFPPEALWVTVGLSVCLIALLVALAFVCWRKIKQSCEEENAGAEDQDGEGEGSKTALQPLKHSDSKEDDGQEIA

Binding in a display sort, inactive:
B1 not found
B2 not found
B3 not found
B4 not found
B5 not found
B6 not found
B7 not found
B8 not found
B9 not found
B10 not found
B11 not found
B12 not found
B13 not found
B14 not found
B15 not found
B16 not found
B17 not found
B18 not found
B19 not found
B20 not found
B21 not found
B22 not found
B23 not found
B24 not found
B25 not found
B26 not found
B27 not found
B28 not found
B29 not found
B30 not found
B31 not found
B32 not found
B33 not found
B34 not found
B35 not found
B36 not found
B37 not found
B38 not found
